Test results as given in PubChem BioAssay AID485317 (Broad Institute, 2010).
About 11,000 (3.8%) of roughly 290,000 compounds were called active. The list comes from a sample in which actives are over-represented; it also holds similar structures and randomly drawn compounds. Unmarked numbers belong to inactive results.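 The calls were made as follows: active = mean replicate inhibition above about 79%, with every replicate also reaching it (limit read from the data); inconclusive = only one of the two criteria met; inactive = mean below limit and not every replicate reaching it.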

These compounds were tested against FAD-linked sulfhydryl oxidase ALR (Homo sapiens) (UniProt P55789) (assay: inhibitors of human ALR sulfhydryl oxidase, primary screen, biochemical, H2O2 detection, HRP-luminol luminescence, single point (AID 485317)). Conditions: purified ALR, DTT oxidation, hits give high values, concentration not given here.
Chain of FAD-linked sulfhydryl oxidase ALR (Homo sapiens) (P55789 whole entry, looked up): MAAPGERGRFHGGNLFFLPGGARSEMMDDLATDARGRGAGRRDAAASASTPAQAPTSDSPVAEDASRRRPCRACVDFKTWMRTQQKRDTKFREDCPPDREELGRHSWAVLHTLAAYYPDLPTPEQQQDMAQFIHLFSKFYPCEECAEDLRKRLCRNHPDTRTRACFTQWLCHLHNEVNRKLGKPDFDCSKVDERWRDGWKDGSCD
`CCOc1cc(/C=C(\C#N)c2nc(-c3cccs3)c(NC(C)=O)s2)ccc1O` gave an inhibition of -22.4%. With `C/C(CC(=O)Nc1cccc(C(F)(F)F)c1)=N\NC(=O)C(=O)NCC(C)C` the inhibition was -10.3%. For `Cc1ccnc(N2CCCC(C(=O)Nc3cc(F)ccc3C)C2)n1` (centres undefined), the inhibition was 87.3% (active). `O=C(CSc1nc2ccccc2s1)Nc1ccc(C(=O)O)cc1` gave an inhibition of -1.73%. In the case of `Cc1ccc(C2C3=C(Nc4[nH]n(-c5ccccc5)c(=O)c42)c2ccccc2C3=O)cc1` (centres undefined), the inhibition is reported as 87.2% (active). `Cc1ccc(N/N=C2\COC(C)(C)CC2=O)cc1` was tested, and the inhibition was 98.6% (active). With `CCOC(=O)Cc1csc(NC(=O)C(C)(C)C)n1` the inhibition was -0.763%. Compound `Fc1ccc(N2CCN(Cc3cnc(Oc4ccc(Br)cc4)s3)CC2)cc1` has an inhibition of 1.01%. Work on `CC(C)c1ccc(/C=C/C(=O)NCCCN2CCOCC2)cc1` yielded an inhibition of 3.5%. `COc1ccccc1/C=N/Nc1nc(C)c(C(C)=O)s1` gave an inhibition of 3.01%. In the case of `Cc1cc(NC(=O)CSCc2ccccc2C)no1`, the inhibition is reported as 29%. Compound `Cc1cc(=O)oc2c(C)c(OC(C)C(=O)NC3CCN(Cc4ccccc4)CC3)ccc12` (centres undefined) has an inhibition of 2.88%. `COc1ccc(Cl)cc1NC(=O)CN(C)C(=O)c1cc2ccccc2cc1OC` was tested, and the inhibition was -4.22%. With `CC(=O)Nc1ccc(NS(=O)(=O)c2ccc3c(c2)NC(=O)CC(=O)N3)cc1` the inhibition was -6.71%. For `O=c1cc(CO)oc(C(Nc2cccc([N+](=O)[O-])c2)c2ccccn2)c1O` (centres undefined), the inhibition was 94.5% (active). `COc1ccc(C2=Nn3c(nnc3-c3ccccc3OC)SC2)cc1OC1CCCC1` gave an inhibition of 0.67%. With `O=C(c1cc(-c2ccc(O)cc2)on1)N1CCCc2ccccc21` the inhibition was 98.8% (active). For `CCN(C(=O)COC(=O)Cc1c(F)cccc1Cl)c1c(N)n(Cc2ccccc2)c(=O)[nH]c1=O`, the inhibition was -2.58%. Compound `O=C(Nc1ccc(S(=O)(=O)N2CCCCC2)cc1)C1CCN(C(=O)c2ccc(F)cc2)CC1` has an inhibition of -0.325%. With `c1ccc(-c2cnc(CN3CCN(c4ccccc4)CC3)o2)cc1` the inhibition was 88.2% (active). `CCCCn1c(N)c(N(CCC(C)C)C(=O)c2ccc(COc3ccccc3)o2)c(=O)[nH]c1=O` gave an inhibition of 0.673%. `CCCN1C2CCCC1CC(NC(=O)c1cccc(OC)c1)C2` (centres undefined) gave an inhibition of -4.94%. `Cc1ccc(C(=O)NCCNC(=O)c2ccccc2)cc1` gave an inhibition of -3.69%. Compound `CCN(CC)CCCSc1nc2ccccc2s1` has an inhibition of -9.41%. `O=C(COC(=O)c1cccnc1Cl)NC(=O)NC1CCCCC1` showed an inhibition of -0.213%. Compound `CC(C)(C)n1nc(Cc2cccc3ccccc23)c(C#N)c1N` has an inhibition of -16.1%. `COc1ccccc1C(CNC(=O)c1cccc(S(=O)(=O)Nc2ccc(F)cc2)c1)N(C)C` (centres undefined) showed an inhibition of -11.3%. With `Cc1cccc(C(=O)N[C@H](C(=O)NCc2cccs2)C(C)C)c1` the inhibition was 0.403%. `Cc1nc2ccccc2c(=O)n1-c1ccc(NS(=O)(=O)c2ccc(F)cc2F)cc1` gave an inhibition of -10.6%. With `O=C(/C=C/c1ccc(Cl)cc1Cl)NCc1ccco1` the inhibition was -6.98%. For `C=C1c2cc(CC)ccc2NC(=O)N1c1ccc(C)cc1`, the inhibition was 96.2% (active). In the case of `N#C/C(=C\c1ccc(-c2cccc([N+](=O)[O-])c2)o1)C(=O)NCCN1CCOCC1`, the inhibition is reported as -9.22%. `COc1cc(OC)c(N2CC(C(=O)Nc3cc(Cl)ccc3N3CCOCC3)CC2=O)cc1Cl` (centres undefined) was tested, and the inhibition was -7.16%. Compound `COc1ccc2c(c1)CCNC2Cc1ccc(OC)c(O)c1` (centres undefined) has an inhibition of 22%. In the case of `O=[N+]([O-])c1ccccc1Nc1ccc(O)cc1`, the inhibition is reported as 99.6% (active). Compound `CCOc1ccc(S(=O)(=O)Nc2ccc(OC)nc2)cc1` has an inhibition of -0.795%. In the case of `Oc1ccc(/C=N/Nc2nc(-c3ccccc3F)nc3ccccc23)c(O)c1`, the inhibition is reported as 6.31%. In the case of `COc1ccc(C(=O)NNC(=S)NC(=O)c2ccccc2)cc1`, the inhibition is reported as 34.7%. `O=C1CSC(c2cccc(F)c2)N1c1ccccc1F` (centres undefined) was tested, and the inhibition was 91.3% (active). Compound `Cc1ccc(-c2nnc(Nc3ccc(C(=O)N(C)C)cc3)c3ccccc23)cc1S(N)(=O)=O` has an inhibition of -2.47%. `O=C(Cn1c(=O)sc2ccccc21)Nc1nc2c(s1)CCCC2` showed an inhibition of 42.4%. With `Cn1cnnc1SCC(=O)Nc1ccc(N2CCOCC2)cc1` the inhibition was 95.8% (active). For `COc1ccc(-c2nn(-c3ccccc3)cc2CN2CCCO2)c(F)c1`, the inhibition was 83.5% (active). Compound `CCN(CC(=O)Nc1ccc(OC)cc1)C(=O)CSCc1ccc(C)cc1` has an inhibition of -1.67%. `O=C(CSCC(=O)Nc1cccc([N+](=O)[O-])c1)Nc1ccccc1` was tested, and the inhibition was -3.46%. For `C=CCOc1ccc(/C=N/NC(=O)C(C)Sc2ccccn2)cc1OCC` (centres undefined), the inhibition was -4.04%. `O=C(CSc1nc2ccc(Nc3nc(N4CCOCC4)nc(N4CCOCC4)n3)cc2s1)NCc1ccco1` was tested, and the inhibition was 98.7% (active). Compound `O=C(Nc1c2c(nc3ccccc13)CCCC2)c1ccccc1Br` has an inhibition of -5.44%. For `O=C(O[C@@H]1[C@H](Cc2ccccc2)NS(=O)(=O)[C@H]2C[C@@H]3C=C[C@]12O3)c1ccccc1Br`, the inhibition was 6.25%. `Cc1ccccc1NC(=O)NCc1ccco1` gave an inhibition of -5.6%. `CC(OC(=O)c1ccc(Cl)cc1O)C(=O)NCCC1=CCCCC1` (centres undefined) showed an inhibition of -2.95%. In the case of `COCCNC(=O)COc1ccc(C)c(C)c1`, the inhibition is reported as 11.4%. `COc1cc(C(=O)NCc2nnc(SCC(=O)Nc3nc4ccc(C)cc4s3)o2)cc(OC)c1OC` was tested, and the inhibition was 96.6% (active). Compound `COc1ccc(CCNC(=O)COC(=O)C2CC2C)cc1` (centres undefined) has an inhibition of 5.1%. For `CC(C)COc1ccc(C(=O)NNC(=O)CCC(=O)c2cccs2)cc1`, the inhibition was -17.3%. `O=C1NC(Cc2ccc(O)cc2)c2nc3ccc(Cl)cc3c(=O)n2-c2ccccc21` (centres undefined) gave an inhibition of 1.75%. In the case of `O=C(N/N=C/c1cc(Br)c(O)c([N+](=O)[O-])c1)C(O)(c1ccccc1)c1ccccc1`, the inhibition is reported as 14%. With `Clc1ccccc1CSc1nnc(-c2ccco2)c(-c2ccco2)n1` the inhibition was 100% (active). In the case of `Cc1noc(C)c1COc1ccccc1C(=O)N(C)CC(=O)Nc1cccc(F)c1`, the inhibition is reported as -3.03%. With `O=C(/C=C\c1cn(-c2ccccc2)nc1-c1cccs1)N1CCOCC1` the inhibition was -5.03%. In the case of `c1ccc2c(CCN3CCNC[C@H]3Cc3cccc4ccccc34)cccc2c1`, the inhibition is reported as -14.6%. `Cc1ccc(S(=O)(=O)N2CCN(C(=O)c3cccs3)CC2)cc1` was tested, and the inhibition was -6.58%. For `CCCCN1C(=O)C(=O)N(CC(=O)Nc2cccc(C(C)=O)c2)C1=O`, the inhibition was 1.6%. `Cc1ccc(C(=O)Nc2ccc3c(c2)OCCO3)cc1S(=O)(=O)N1CCOCC1` was tested, and the inhibition was -6.89%. With `C=CCC1(C(=O)N(C)Cc2ccccc2)CCN(C(=O)OC(C)(C)C)CC1` the inhibition was -25%. `CCOC(=O)N1CCN(CC(=O)c2c(C)[nH]c3ccccc23)CC1` showed an inhibition of -13%. `COc1ccc([N+](=O)[O-])cc1-c1nc2ccccc2nc1-c1ccccc1` was tested, and the inhibition was -10.3%. In the case of `COc1cc(OC)cc(-c2c(-c3cccs3)c3cc(-c4ccc(OC)nc4)ccc3n2C)c1`, the inhibition is reported as -18.1%. `Cc1[nH]n(-c2ccc([N+](=O)[O-])cc2)c(=O)c1C=NCCN1CCN(C(=O)c2ccccc2F)CC1` was tested, and the inhibition was -0.584%. Compound `COCCNC(=O)CCCN1C(=O)c2ccccc2Sc2ncccc21` has an inhibition of -3.3%. In the case of `COc1ccccc1NS(=O)(=O)c1ccc(C)c(C(=O)NNC(=O)c2csc(N3CCOCC3)n2)c1`, the inhibition is reported as -6.78%. `COc1ccc(-c2cc(=O)c3c(O)cc(O[C@@H]4O[C@H](CO[C@@H]5O[C@@H](C)[C@H](O)[C@@H](O)[C@H]5O)[C@@H](O)[C@H](O)[C@H]4O)cc3o2)cc1O` gave an inhibition of 2.46%. Work on `COc1ccc2c(CC(=O)NNC(=O)c3ccccc3F)coc2c1` yielded an inhibition of -9.32%. `COc1ccc(-c2cc(C(=O)N/N=C/c3cccnc3)c3ccccc3n2)c(OC)c1` gave an inhibition of 0.831%. `Cc1cc(NC(=O)COC(=O)COc2ccc(Cl)cc2C)c([N+](=O)[O-])cc1C` was tested, and the inhibition was 89.5% (active). With `O=C(COc1ccc2oc3c(c2c1)CCCC3)Nc1ccccn1` the inhibition was -9.11%. In the case of `COc1c(O)cc2oc(-c3ccc(O)c(O)c3)cc(=O)c2c1O`, the inhibition is reported as 99% (active). Work on `COc1ccc(/C=N/Nc2cc(N3CCOCC3)nc(C)n2)c(OC)c1` yielded an inhibition of 32.1%. `NS(=O)(=O)c1cccc(NC(=O)COC(=O)c2cc([N+](=O)[O-])ccc2N2CCCC2)c1` was tested, and the inhibition was -0.799%. With `Cc1ccc(-c2nc(CSCC(=O)NC3CCN(Cc4ccccc4)CC3)c(C)o2)cc1` the inhibition was 99.5% (active). `CC1CC(=NNC(=O)C2COc3ccccc3O2)CC(C)(C)C1` (centres undefined) was tested, and the inhibition was 14.3%. `O=C(c1ccc(Cl)cc1)c1cnc(Nc2ccccc2)s1` showed an inhibition of 24.8%. `COc1ccc(S(=O)(=O)N(C)C[C@@H]2Oc3ccc(NC(=O)Nc4c(C)noc4C)cc3C(=O)N([C@H](C)CO)C[C@@H]2C)cc1` showed an inhibition of -1.21%. `CCOc1ccc(NC(=O)CN(C)C(=O)Cc2sc(C)nc2-c2ccc(F)cc2)cc1OCC` showed an inhibition of -2.09%. `CN1/C(=C\C(=O)c2cccnc2Cl)C(C)(C)c2ccccc21` showed an inhibition of -13.8%. Compound `COC(=O)c1[nH]c2ccccc2c1NC(=O)CN1CCCc2ccccc21` has an inhibition of -3.93%. `Cc1ccc2nc(-c3cccc(Br)c3)cc(C(=O)Nn3cnnc3)c2c1` showed an inhibition of 1.88%. `O=C(CN1C(=O)c2ccccc2S1(=O)=O)NC1CCCCC1` showed an inhibition of -2.86%. `CC(=O)Nc1ccc(NC(=O)COC(=O)C2CCC(C(C)(C)C)CC2)cc1` (centres undefined) gave an inhibition of -2.92%.
